One assay deals with Albumin (Bos taurus) (UniProt P02769). Briefly: compounds binding labelled BSA control protein – biochemical, small-molecule microarray, Alexa647 label, 635/667 nm fluorescence, artefact control for SMM control protein annotation, profiling panel (AID 1118).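 Further: score merges 667 nm emission intensity and signal-to-noise per printed compound spot.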 The note with it: BSA-A647 binding, fluorescence 635 nm, higher = more signal.
Assay [1] is described as follows: probe aXIP binding to arrayed compounds – biochemical, NeuroSMM set, 635/667 nm fluorescence, primary screen (AID 1119).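 Further: probe is the protein aXip251-270 applied at 1 µg/mL to compound-printed slides; binding of probe to printed compounds measured as 667 nm fluorescence plus signal to noise.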 The note with it: small-molecule microarray, higher = more signal, called active from +8 up or from −8 down.
The nature of assay [2]: probe aNOTCH3 binding on compound microarray – biochemical, small-molecule microarray, 635/667 nm fluorescence, primary screen (AID 1120).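 Further: probe is a biotin-tagged antibody raised against NOTCH3 rather than NOTCH3 protein; score merges spot fluorescence near 667 nm with spot signal to noise.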 Particulars: higher = more signal.
A short description of assay [3]: probe aNOTCH2 binding on compound microarray – biochemical, small-molecule microarray, 635/667 nm fluorescence, primary screen (AID 1121).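 Further: score merges feature fluorescence read at 667 nm with its signal to noise.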 Particulars: higher = more signal.
In assay [4] the target is Carbonic anhydrase 2 (Homo sapiens) (UniProt P00918). Description: compounds binding carbonic anhydrase 2 – biochemical, small-molecule microarray, Alexa647-labelled CAII, profiling panel (AID 1122). Particulars: CAII-A647 binding fluorescence, higher = more signal.
Assay [5] in a line: COS7 lysate on small-molecule microarray, probe aHis, 635 nm (AID 1123).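 Further: z-score combines 667nm fluorescence intensity with signal-to-noise per printed compound spot.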 The note with it: COS7 cell lysate, fluorescence, higher = more signal.
Assay [6] can be described thus: probe aLAP1 signal on lysate-treated microarray – cell lysate, small-molecule microarray, COS7 lysate, primary screen (AID 1124).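 Further: lysate comes from COS7 cells expressing LAP1 and is applied at 0.3 µg/mL; score merges spot fluorescence near 667 nm with signal-to-noise over triplicate slides.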 Particulars: probe aLAP1, fluorescence, higher = more signal.
In another assay the test system is Sam68 (KHDRBS1). Description: compounds binding KHDRBS1 protein – biochemical, small-molecule microarray, 635 nm fluorescence, primary screen (AID 1125).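 Further: score merges 667 nm channel intensity with signal to noise over triplicate slides.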 The note with it: higher = more signal.
For assay [7], the system named is Chordin-like protein 2 (CHRDL2). Briefly: compounds binding chordin-like 2 – biochemical, small-molecule microarray, 635 nm fluorescence, primary screen (AID 1126).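 Further: printed compound slides probed with Chrdl2 protein at 4 µg/mL for 1 h at 4 C; score merges 667 nm emission intensity with signal to noise over three replicate slides.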 The note with it: fluorescence 635 nm, higher = more signal.
Assay [8] has as its target Concanavalin-A (Canavalia ensiformis) (UniProt P02866). Description: compounds binding concanavalin A lectin – biochemical, small-molecule microarray, Alexa647 label, 635 nm, artefact control for SMM control protein annotation, primary screen (AID 1127).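 Further: z combines 667 nm emission intensity with signal-to-noise across three replicate slides.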 The note with it: ConA-A647 binding fluorescence, higher = more signal.
A short description of assay [9]: compounds binding Alexa647 anti-His antibody – biochemical, small-molecule microarray, 635 nm fluorescence, artefact control for SMM control protein annotation, primary screen (AID 1128).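 Further: score merges feature fluorescence with signal-to-noise for each printed compound spot.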 The note with it: higher = more signal.
The subject of assay [10] is Human papillomavirus type 1a E7 protein (residues 1-88). Description: HPV1a E7 small-molecule binders, primary screen, biochemical, small-molecule microarray, residues 1-88, 635 nm (AID 1129). The note with it: small-molecule microarray binding, fluorescence 635 nm; higher = more signal.
The target of assay [11] is Focal adhesion kinase 1 (Homo sapiens) (UniProt Q05397). Description: PTK2 protein binding on printed compound slides – biochemical, small-molecule microarray, 635/667 nm fluorescence, BSA, DTT, primary screen (AID 1130).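 Further: composite of spot emission at 667 nm and signal to noise over triplicate slides.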 Particulars: 635 nm fluorescence, higher = more signal.
In assay [12] the test system is Fibrinogen (Alexa647-labelled). Briefly: Alexa647-fibrinogen binding to printed small molecules – biochemical, small-molecule microarray, 635/667 nm fluorescence, artefact control for SMM control-protein annotation, profiling panel (AID 1131).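 Further: z-score merges 667 nm fluorescence with per-spot signal-to-noise over triplicate slides.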 The note with it: fibrinogen-A647 binding fluorescence, higher = more signal.
Assay [13] deals with Follistatin (Homo sapiens) (UniProt P19883). Briefly: FST protein binding to printed compounds – biochemical, small-molecule microarray, 635/667 nm fluorescence, primary screen (AID 1132). The note with it: 635 nm fluorescence, higher = more signal.
In assay [14] the target is Fibroblast growth factor 2 (Homo sapiens) (UniProt P09038). Briefly: basic fibroblast growth factor binding to printed compounds – biochemical, small-molecule microarray, 635/667 nm fluorescence, primary screen (AID 1133). Particulars: FGF2, fluorescence 635/667, higher = more signal.
The nature of assay [15]: JC-1 mitochondrial potential readout, lung cancer cells – cell-based, A549, JC-1 fluorescence, basal, 24 h, 100 nL, profiling panel (AID 1138).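 Further: A549 lung adenocarcinoma cells under basal conditions with no added stimulus; test concentration not given here.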 Particulars: higher = more signal.
In a further assay the test system is Lefty1. Description: Lefty1 protein binding to printed compounds – biochemical, small-molecule microarray, 635/667 nm fluorescence, primary screen (AID 1139). The note with it: fluorescence 635/667, higher = more signal.
Assay [16] has as its system wheat germ agglutinin (Triticum aestivum), Alexa647-labelled. Description: Alexa647-WGA lectin binding to printed small molecules – biochemical, small-molecule microarray, 635/667 nm fluorescence, artefact control for SMM control-protein annotation, profiling panel (AID 1140).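 Further: score merges 667 nm feature emission with signal to noise over triplicate slides.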 The note with it: WGA-A647 binding, 635 nm fluorescence, higher = more signal.
For assay [17], the target named is Luciferin 4-monooxygenase (Photinus pyralis) (UniProt P08659). Description: inhibition of purified Photinus pyralis luciferase – biochemical, luminescence, purified enzyme, 2006 set, primary screen (AID 1141).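 Further: cell-free assay with purified firefly luciferase at 100 ng per well in PBS; test concentration not given here.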 The note with it: purified firefly luciferase, SteadyGlo luminescence, 30 min; higher = more signal, called active from +8 up or from −8 down.

The structures appear in SMILES notation. Calls of active or inactive are those of the source.

Sequence of Fibroblast growth factor 2 (Homo sapiens) (P09038 whole entry, looked up): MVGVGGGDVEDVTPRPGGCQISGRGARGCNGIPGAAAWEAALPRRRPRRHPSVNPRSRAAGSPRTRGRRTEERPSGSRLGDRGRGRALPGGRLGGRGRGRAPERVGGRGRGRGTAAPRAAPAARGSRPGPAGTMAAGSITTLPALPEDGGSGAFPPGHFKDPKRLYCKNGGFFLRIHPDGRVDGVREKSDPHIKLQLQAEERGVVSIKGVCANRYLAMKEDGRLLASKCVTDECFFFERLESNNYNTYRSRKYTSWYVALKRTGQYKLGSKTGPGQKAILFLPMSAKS
Sequence of Albumin (Bos taurus) (P02769 whole entry, looked up): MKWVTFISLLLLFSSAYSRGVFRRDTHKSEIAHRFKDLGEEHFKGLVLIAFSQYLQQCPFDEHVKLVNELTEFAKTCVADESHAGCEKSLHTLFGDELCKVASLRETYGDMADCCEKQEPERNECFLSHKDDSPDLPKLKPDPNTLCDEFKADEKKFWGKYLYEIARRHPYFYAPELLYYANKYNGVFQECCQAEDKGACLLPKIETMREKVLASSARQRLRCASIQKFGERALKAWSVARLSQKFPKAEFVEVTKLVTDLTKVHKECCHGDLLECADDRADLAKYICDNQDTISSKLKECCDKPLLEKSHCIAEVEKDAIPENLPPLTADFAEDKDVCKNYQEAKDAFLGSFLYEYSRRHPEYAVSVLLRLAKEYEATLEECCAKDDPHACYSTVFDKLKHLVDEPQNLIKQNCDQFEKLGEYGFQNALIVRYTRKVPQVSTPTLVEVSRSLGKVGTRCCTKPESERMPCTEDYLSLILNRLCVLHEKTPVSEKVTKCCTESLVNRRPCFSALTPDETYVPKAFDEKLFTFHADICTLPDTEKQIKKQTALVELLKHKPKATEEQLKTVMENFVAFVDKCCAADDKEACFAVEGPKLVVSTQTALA
Sequence of Luciferin 4-monooxygenase (Photinus pyralis) (P08659 whole entry, looked up): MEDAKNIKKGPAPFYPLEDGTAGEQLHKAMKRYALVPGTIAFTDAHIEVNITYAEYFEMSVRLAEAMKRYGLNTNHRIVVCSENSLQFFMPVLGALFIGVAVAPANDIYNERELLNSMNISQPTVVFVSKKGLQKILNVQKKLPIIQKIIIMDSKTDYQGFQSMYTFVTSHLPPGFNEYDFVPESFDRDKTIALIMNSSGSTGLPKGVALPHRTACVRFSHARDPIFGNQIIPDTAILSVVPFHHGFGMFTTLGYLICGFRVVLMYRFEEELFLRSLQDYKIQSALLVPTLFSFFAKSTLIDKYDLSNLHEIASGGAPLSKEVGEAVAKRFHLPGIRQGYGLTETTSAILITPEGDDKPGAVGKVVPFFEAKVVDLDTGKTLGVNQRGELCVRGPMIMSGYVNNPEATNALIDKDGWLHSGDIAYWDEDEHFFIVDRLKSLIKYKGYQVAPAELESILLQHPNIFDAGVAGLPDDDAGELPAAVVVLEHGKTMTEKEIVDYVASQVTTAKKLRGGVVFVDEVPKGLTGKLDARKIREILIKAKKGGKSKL
Sequence of Follistatin (Homo sapiens) (P19883 whole entry, looked up): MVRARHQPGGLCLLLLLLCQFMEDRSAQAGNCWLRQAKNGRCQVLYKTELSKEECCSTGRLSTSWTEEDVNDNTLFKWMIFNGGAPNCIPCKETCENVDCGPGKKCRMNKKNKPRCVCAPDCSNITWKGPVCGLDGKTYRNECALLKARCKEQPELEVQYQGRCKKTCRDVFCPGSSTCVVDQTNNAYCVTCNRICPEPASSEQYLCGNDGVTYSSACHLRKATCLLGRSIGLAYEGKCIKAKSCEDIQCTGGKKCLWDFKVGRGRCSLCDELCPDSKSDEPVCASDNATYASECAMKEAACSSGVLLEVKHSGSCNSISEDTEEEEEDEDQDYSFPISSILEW
Sequence of Focal adhesion kinase 1 (Homo sapiens) (Q05397 whole entry, looked up): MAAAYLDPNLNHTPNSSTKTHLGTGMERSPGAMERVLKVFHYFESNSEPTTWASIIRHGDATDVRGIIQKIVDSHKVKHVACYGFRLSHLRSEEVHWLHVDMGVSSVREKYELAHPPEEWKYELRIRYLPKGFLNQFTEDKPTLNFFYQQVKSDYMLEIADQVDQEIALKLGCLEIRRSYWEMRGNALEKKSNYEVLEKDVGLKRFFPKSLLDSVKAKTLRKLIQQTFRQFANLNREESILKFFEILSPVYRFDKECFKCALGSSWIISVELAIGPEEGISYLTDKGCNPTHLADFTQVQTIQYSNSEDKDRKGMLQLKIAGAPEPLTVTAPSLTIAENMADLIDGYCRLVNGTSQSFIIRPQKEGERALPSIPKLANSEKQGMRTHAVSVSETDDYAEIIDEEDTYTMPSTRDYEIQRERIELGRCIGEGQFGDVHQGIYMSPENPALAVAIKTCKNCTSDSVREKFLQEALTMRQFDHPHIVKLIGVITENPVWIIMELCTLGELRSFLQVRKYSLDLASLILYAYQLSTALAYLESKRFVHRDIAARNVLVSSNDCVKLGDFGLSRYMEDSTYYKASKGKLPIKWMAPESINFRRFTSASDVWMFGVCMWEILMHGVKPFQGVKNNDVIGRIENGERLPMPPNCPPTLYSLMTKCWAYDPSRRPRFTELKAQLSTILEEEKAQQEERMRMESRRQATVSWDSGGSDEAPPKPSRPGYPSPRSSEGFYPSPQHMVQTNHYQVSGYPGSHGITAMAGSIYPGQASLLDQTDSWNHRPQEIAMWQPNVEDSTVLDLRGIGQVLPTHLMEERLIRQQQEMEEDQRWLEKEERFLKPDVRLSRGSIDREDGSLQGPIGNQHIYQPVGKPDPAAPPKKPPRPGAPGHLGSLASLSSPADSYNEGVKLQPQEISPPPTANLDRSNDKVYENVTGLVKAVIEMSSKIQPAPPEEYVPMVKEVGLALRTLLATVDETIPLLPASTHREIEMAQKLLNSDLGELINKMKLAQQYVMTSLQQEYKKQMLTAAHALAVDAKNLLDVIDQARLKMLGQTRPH
Sequence of Concanavalin-A (Canavalia ensiformis) (P02866 whole entry, looked up): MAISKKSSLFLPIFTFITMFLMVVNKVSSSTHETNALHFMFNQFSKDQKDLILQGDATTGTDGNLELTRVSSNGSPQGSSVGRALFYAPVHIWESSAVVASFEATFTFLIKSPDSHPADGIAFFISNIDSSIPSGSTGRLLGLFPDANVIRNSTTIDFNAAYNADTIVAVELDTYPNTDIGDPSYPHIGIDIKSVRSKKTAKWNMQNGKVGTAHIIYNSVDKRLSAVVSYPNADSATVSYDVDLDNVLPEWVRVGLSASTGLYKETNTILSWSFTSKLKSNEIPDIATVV

As to `COc1ccc([Si](C)(C)[C@@H]2[C@@H](CC(=O)N3CCC[C@H]3CO)O[C@]3(C(=O)N(Cc4cccc(N5CCC5=O)c4)c4ccccc43)[C@H]2C)cc1`, the composite z-score with Albumin (Bos taurus) is 0.263; in assay [2], 0.239; in assay [3] it was -0.0288; in assay [4] it was 0.14; in [5], 2.25; in assay [6], 0.317. The composite z-score was 1.31 in the assay on Sam68 (KHDRBS1); 0.453 in assay [7]; 0.811 in assay [8]; 0.97 in [9]; 1.18 in assay [10]; 0.418 in assay [11]. The composite z-score in assay [12] was determined as 0.809; in assay [13] it was 0.907; in [14], 0.402; in the assay on Lefty1 it was 0.917; in assay [16], 0.81. The composite Z-score in assay [1] is 0.188 (inactive). Moreover, the figures for the z-score in assay [15] and in [17] were 1.04 and -1.69 (inactive), respectively.
For `C#C[C@@H](CC)O[Si](C#Cc1ccc(Oc2ccccc2)cc1)(C(C)C)C(C)C`, the composite z-score with Albumin (Bos taurus) was -0.109; in assay [2], 0.122; in assay [3] it was -0.11; in assay [4] it was 0.535; in [5], 0.476; in assay [6] it was 0.339. The composite z-score was 1.3 with Sam68 (KHDRBS1); 0.234 in assay [7]; 0.218 in assay [8]; 0.491 in assay [9]; 0.649 in assay [10]; -0.0378 in assay [11]. For the same molecule, the composite z-score in assay [12] was determined as 0.15; in assay [13], 0.395; in assay [14] it was 0.307; with Lefty1, 0.63; in [16] it was 0.299. Moreover, in assay [1], the composite Z-score is 0.317 (inactive). Further, the z-score in assay [15] was -1.81; in assay [17], 0.0007 (inactive).
On to `CCOC(=O)CCN1C(=O)[C@H]2[C@H]3[C@H](O)[C@H](O)CC(=NOC[C@@H](O)COCc4ccco4)[C@H]3CC[C@H]2C1=O`, for which the composite z-score in the assay with Albumin (Bos taurus) was 0.494; in [2] it was 0.0059; in assay [3], -0.171; in [4], 0.0762; in assay [5], -0.128; in assay [6], 0.0706. The composite z-score with Sam68 (KHDRBS1) was 1.32; in assay [7], -0.173; in assay [8] it was 0.66; in [9], 0.659; in [10], 0.785; in assay [11], 0.857. For the same molecule, the composite z-score in assay [12] turned out to be 0.894; in assay [13], 0.938; in assay [14], 0.229; in the assay with Lefty1, 0.863; in [16], 0.288. In [1], the composite Z-score was -0.0692 (inactive). Besides, the z-score is -1.06 in assay [15] and 0.586 (inactive) in [17].
For `COC(=O)[C@@]1(Cc2ccc(F)cc2)[C@@H]2C(=CC(=O)[C@H]2CC(=O)C(=O)N(C)C)CN1C(=O)c1ccccc1`, the composite z-score with Albumin (Bos taurus) was 0.979; in assay [2], 0.476; in assay [3], 0.308; in assay [4], 0.785; in [5], 3.01; in assay [6] it was 0.663. Moreover, the composite z-score with Sam68 (KHDRBS1) was 1.21; in [7], 0.13; in [8] it was 1.16; in [9], 2.36; in assay [10], 1.26; in assay [11], 1.09. Besides, the composite z-score in [12] was 0.981; in assay [13], 0.635; in [14], -0.54; in the assay on Lefty1, -0.421; in assay [16], 0.847. In addition, the composite Z-score in assay [1] was -1.12 (inactive). Also, the z-score in assay [15] was 0.589; in assay [17], 1.24 (inactive).

Source of the values: PubChem BioAssay.
